According to PubChem BioAssay AID1259422 (The Scripps Research Institute Molecular Screening Center, 2018):
Among all 640,000 compounds or so, about 9,300 (1.5%) were called active. This is one part of a sample in which actives are shown more often than they occur. Rule as the data show it: active = inhibition above about 32%; inactive = the rest.

test: TEAD-YAP interaction inhibition, primary screen, TEAD-YAP interaction inhibitor project, luminescence, HEK-TIYL cells (AID 1259422); conditions: TEAD-Gal4/YAP UAS-luciferase luminescence, at 9.12 µM, stronger effect = higher value;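 also: 0% = median of test compound wells and 100% = reference inhibitor wells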

Compound	inhibition
CCOc1ccccc1C(=O)NCc1ccccc1	-14.4% (inactive)
CCOC(=O)C1CCCCN1Cc1cc(Br)ccc1O (stereo not drawn)	7.45% (inactive)
COC(=O)c1ccc(CSc2cc(N3CCN(c4ccccc4F)CC3)ncn2)o1	-17.6% (inactive)
CCOc1cc(/C=C(\C#N)c2nc(-c3cccs3)c(NC(C)=O)s2)ccc1O	41.9% (active)
CC1=C(C(=O)Nc2cc(Cl)ccc2C(=O)O)SCCO1	5.44% (inactive)
CCOC(=O)/C(N=Nc1ccc2c(c1)OCCO2)=C(/O)c1ccc([N+](=O)[O-])cc1	88.1% (active)
O=C(c1cc(-c2ccc(O)cc2)on1)N1CCOCC1	50.7% (active)
Cc1cc(C)c(/C=C/c2cc(C(F)(F)F)[nH]c(=O)n2)cc1C	-9.26% (inactive)
COc1ccc2c(c1)CC(C(=O)Nc1ccc(-c3cn[nH]c3)cc1O[C@H]1CCOC1)CO2 (stereo partly drawn)	22.3% (inactive)
O=S1(=O)Nc2cccc3cccc1c23	9.46% (inactive)
c1ccc(-n2ncc3c(Oc4cccc5cccnc45)ncnc32)cc1	42.7% (active)
COC(=O)/C=C(C(=O)OC)/C(C(=O)OC)=C1\Nc2ccccc2NC1=O	8.52% (inactive)
COc1ccc2cc(C)c3nn(CN4CCOCC4)c(=O)n3c2c1	1.32% (inactive)
Cc1nccn1CC(O)COc1ccc(Br)cc1 (stereo not drawn)	5.95% (inactive)
O=C(/C=C\c1ccccc1)Nc1cc2ccccc2cc1NC(=O)/C=C/c1ccccc1	-0.29% (inactive)
O=C(NCc1ccccc1)c1csc(Nc2ccc(N3CCOCC3)cc2)n1	35% (active)
CCOC(=O)N1CCN(C(=O)c2ccc3c(=O)n(Cc4ccccc4Cl)c(=S)[nH]c3c2)CC1	-2.49% (inactive)
Cc1c(Cl)cccc1N1C(=O)c2ccc(Oc3ccc(Nc4ncnc5ccccc45)cc3)cc2C1=O	2.53% (inactive)
Cc1csc(NC(=O)/C=C/c2ccc(F)cc2)n1	-40.2% (inactive)
COc1cccc(CN2CCN(Cc3cn[nH]c3-c3cccc(F)c3)CC2CCO)c1 (stereo not drawn)	6.95% (inactive)
Cc1cc(N2CCCCC2)nc(NCCNC(=O)C2CCCO2)n1 (stereo not drawn)	42.3% (active)
CCc1ccc(OCCOCCNCCN)cc1	13% (inactive)
O=C(CSc1nc2ccccc2c(=O)n1-c1ccc(C(=O)N2CCOCC2)cc1)NCc1ccccc1Cl	5.25% (inactive)
CCOCCCNC(=O)C1CCC(=O)N1C1CCCCC1 (stereo not drawn)	-0.7% (inactive)

Compound	inhibition
CC(C)C(O)c1ccc2c(c1)CN(Cc1cccc(OCCO)c1)CCO2 (stereo not drawn)	1.92% (inactive)
CCN1C/C(=C/c2ccc(NC(C)=O)cc2)C(=O)/C(=C/c2ccc(NC(C)=O)cc2)C1	77.6% (active)
CCn1c(COc2ccccc2OC)nnc1SCC(=O)NC	4.57% (inactive)
CCc1ccccc1N(CC(=O)Nc1cc(Cl)ccc1C)S(C)(=O)=O	1.56% (inactive)
CC(=O)c1ccc(OCC(=O)Nc2c(F)c(F)cc(F)c2F)cc1	-0.14% (inactive)
c1ccc(Nc2nc(Nc3ccc(N4CCOCC4)cc3)c3ncn(-c4ccccc4)c3n2)cc1	3.79% (inactive)
O=C(Nc1cccc(Cl)c1)Nc1noc2c1COc1ccccc1-2	-1.02% (inactive)
CC1=C(C(=O)OC(C)C)C(c2cccs2)C2=C(CC(c3ccco3)CC2=O)N1 (stereo not drawn)	60.2% (active)
CCC(C)NC(=O)c1ccc(N2CCC3(CC2)OCCO3)c([N+](=O)[O-])c1 (stereo not drawn)	-13.8% (inactive)
COc1ccc(-c2cnnc(N(C)Cc3cnn(C)c3)n2)cc1	36.4% (active)
Oc1ccc(-c2cnc3c(NCc4ccco4)nccn23)cc1	-72.4% (inactive)
O=C(NCCc1ccc(O)cc1)c1csc(Nc2ccc(N3CCOCC3)cc2)n1	39.4% (active)
Cc1nnc(SCc2cccc3ccccc23)[nH]c1=O	-2.21% (inactive)
CCN(CC)CCCNC(=O)c1ccc(Cn2c(=S)[nH]c3cc4c(cc3c2=O)OCO4)cc1	-11.4% (inactive)
COc1ccc(OC)c(N/C=C(/C#N)c2nc(-c3ccc(OC)c(OC)c3)cs2)c1	0.19% (inactive)
CCN(CC)CCNC(=O)c1ccc2c(=O)n(CCN(CC)CC)c(=S)[nH]c2c1	18.8% (inactive)
CCN(CC)c1ccc2cc(-c3nc4ccccc4[nH]3)c(=N)oc2c1	76.8% (active)
C=CCNc1c(C)c(C)nc2cc(-c3ccc(OC)c(OC)c3)nn12	-14.7% (inactive)
C=CCn1c(=S)[nH]c2sc3c(c2c1=O)CCCCC3	8.8% (inactive)
Cc1cccc(Cc2nnc(CCC(=O)N3CCN(C)C[C@@H]3c3ccccc3)o2)c1	-0.78% (inactive)
O=C(Nc1ccccn1)c1cc2c(s1)CCCC2	93.2% (active)
COc1cccc(/C=N/NC(=O)/C(=C/c2ccccc2)NC(=O)c2ccccc2)c1O	21.1% (inactive)
COc1ccc(C(=O)N/C(=C/c2ccc([N+](=O)[O-])cc2)C(=O)Nc2cc(Cl)cc(Cl)c2)c(Cl)c1	-19% (inactive)
Cc1ccc(N(CC(=O)O)C2SC(=O)N(c3ccccc3)C2=O)cc1 (stereo not drawn)	-28.6% (inactive)

Compound	inhibition
COC(=O)c1sc(NC(=O)C2(C)CC2(Cl)Cl)c(C#N)c1C (stereo not drawn)	38.3% (active)
COC(=O)C1C(=O)NC(SCC(=O)Nc2ccc(OC)cc2)=C(C#N)C1c1ccc(C)cc1 (stereo not drawn)	-9.22% (inactive)
CC1CCN(c2cc(NCC(=O)O)c3c4c(onc24)-c2ccccc2C3=O)CC1	64% (active)
COc1ccc(NC(=O)C2Cc3ccccc3CN2S(=O)(=O)c2ccc(C)cc2)cc1 (stereo not drawn)	12.4% (inactive)
Cc1cc2oc(=O)cc(C)c2cc1NC(=O)COc1ccccc1	18.6% (inactive)
CCOC(=O)c1sc2nc(C)nc(N3CCCCC3)c2c1C	-2.79% (inactive)
CCOC(=O)Cn1c(=O)oc2cc(S(=O)(=O)N3CCN(CC)CC3)ccc21	-3.33% (inactive)
CCn1c(=O)cc(SCC(=O)Nc2nc(C)cs2)c2ccccc21	-2.9% (inactive)
CCc1ccccc1NC(=O)c1cc2ccccc2oc1=O	-2.07% (inactive)
O=C1c2ccccc2C(=O)N1CCC(=O)N1c2ccccc2Sc2ccccc21	-5.51% (inactive)
O=C(Nc1ccc(-c2nc3ccccc3o2)cc1)c1ccc(Oc2ccccc2)cc1	-4.71% (inactive)
COc1cccc(/C=N/NC(=O)C(C)Nc2ccc(Br)cc2)c1O (stereo not drawn)	23.5% (inactive)
Clc1nc(NCCN2CCOCC2)c2ncn(-c3ccccc3)c2n1	-5.11% (inactive)
COc1cccc(-c2cnnc(N(C)CCC3CCOCC3)n2)c1	-25.5% (inactive)
Cc1ccnc(NC(c2ccc(O)cc2)c2ccc3ccc(C)nc3c2O)c1 (stereo not drawn)	-16.1% (inactive)
CC(C)(C)c1ccc(OCC(=O)Nc2cc([N+](=O)[O-])ccc2O)cc1	77.8% (active)
O=C(NCc1nc(-c2ccccc2)no1)c1ccccc1I	7.97% (inactive)
CC1Nc2c(c(=O)oc3ccccc23)NC1=O (stereo not drawn)	-13.4% (inactive)
COc1ccc(CCNC(=O)c2cc(-c3ccccc3OC)n[nH]2)cc1OC	2.42% (inactive)
O=C(Nc1ccc2[nH]ncc2c1)c1cccnc1OC1CCCN(Cc2ccccc2)C1 (stereo not drawn)	-3.88% (inactive)
O=C(CSc1cccc2cccnc12)N/N=C/c1cccnc1	46.5% (active)
COc1ccc(CCNc2ncnc3nc(-c4ccc(C(N)=O)cc4)[nH]c23)cc1	-4.01% (inactive)
Cc1cc(C)n2cc(CN3CCc4ccccc4C3)nc2n1	-0.09% (inactive)
c1ccc(-c2nc(-c3ccncc3)[nH]c2-c2ccccc2)cc1	6.95% (inactive)

Compound	inhibition
CC(=O)N1CCc2cc(S(=O)(=O)NC3CCCCC3)ccc21	10.8% (inactive)
COc1ccc(Cn2nnc(C(=O)Nc3cccc(Cl)c3)c2N)cc1	-9.56% (inactive)
Cc1[nH]c2ccccc2c1CCNC(=O)/C(=C/c1ccccc1)NC(=O)c1cccc(Br)c1	2.37% (inactive)
Cc1occc1C(=O)Nc1ccc(NC(=O)c2ccoc2C)cc1	-68.2% (inactive)
N#CC1=C(N)Oc2ccc3ncccc3c2C1c1ccccc1F (stereo not drawn)	50.8% (active)
CSc1ncc(Cl)c(C(=O)N2CCN(c3cccc(Cl)c3)CC2)n1	39% (active)
CCc1ccc2oc(-c3ccc(N)cc3)nc2c1	79.6% (active)
Cc1cccc(NC(=O)CSc2nc3ccc([N+](=O)[O-])cc3[nH]2)c1	8.94% (inactive)
Cc1ccc2cc(CN(CCCO)S(=O)(=O)c3ccccc3[N+](=O)[O-])c(=O)[nH]c2c1	-39.4% (inactive)
COc1cc(C#N)cc(Cl)c1OC(C)=O	3.38% (inactive)
O=C(NCc1ccncc1)C(=O)NCC1OCCCN1S(=O)(=O)c1cccs1 (stereo not drawn)	0.25% (inactive)
CCOC(=O)C1=C(C)N=c2s/c(=C\c3ccc(-c4ccc([N+](=O)[O-])cc4)o3)c(=O)n2C1c1cccs1 (stereo not drawn)	6.56% (inactive)
Cc1ccc(C(=O)Nc2ncc(Cc3ccc(Cl)cc3)s2)o1	-24.8% (inactive)
O=C(NCc1ccco1)c1ccc(N2CC3CC(C2)c2cccc(=O)n2C3)c(NC(=S)Nc2ccc(Cl)cc2Cl)c1 (stereo not drawn)	-0.4% (inactive)
COc1ccc(Cl)cc1C(=O)N1CCN(c2cccc(Cl)c2)CC1	64% (active)
O=C1N=c2ccccc2=C1c1[nH]c(=S)n(-c2ccccc2)c1O	-4.63% (inactive)
Nc1cc(Oc2ccc3ccccc3c2)c(Cl)cc1[N+](=O)[O-]	2.07% (inactive)
CCCC1(C2CCN(C(=O)c3ccc(F)c(F)c3)CC2)NC(=O)N(CC2CCCO2)C1=O (stereo not drawn)	-9.71% (inactive)
COc1cccc(C(=O)Nc2nc(-c3ccc(C)c(C)c3)cs2)c1OC	-6.84% (inactive)
CN1/C(=C/C(=S)C(C)(C)C)Sc2ccccc21	-12.6% (inactive)
COc1cccc2c1OC1(CCN(C(=O)Cc3ccc(F)cc3F)CC1)OC2	-1.73% (inactive)
